# Results as given in the supplement of paper PMC13380429.
# Legend:
# [1] = tested on: Vero E6 infected with SARS-CoV-2; experiment: morphology score (similarity to uninfected cells); higher = more like uninfected cells; settings: 24 h
# [2] = tested on: Vero E6 infected with SARS-CoV-2; experiment: SARS-CoV-2 infection rate relative to infected DMSO; higher = more infection, active = 60 or less; settings: 24 h
Structure (SMILES),morphology score [1],SARS-CoV-2 infection rate [2]
COc1cc(OC)cc(C(=O)NNC(=O)Nc2cccc3ccccc23)c1 (10 µM),0.0721,105% (inactive)
Cc1ccc(S(=O)(=O)Nc2ccc3c(c2)c(C(=O)C(F)(F)F)cn3CC(=O)N[C@@H](CC(C)C)C(=O)O)cc1 (10 µM),0.0604,104% (inactive)
O=C(Oc1ccc([N+](=O)[O-])cc1)N1CCN(Cc2cccc(Oc3ccccc3)c2)CC1 (10 µM),0.162,95.5% (inactive)
COc1nc(C)cnc1NS(=O)(=O)c1cccnc1-c1ccc(-c2nnco2)cc1 [zibotentan] (10 µM),0.109,120% (inactive)
N#Cc1cc(CN2CCC(Nc3ncnc4sc(Cl)cc34)CC2)ccc1F (10 µM),-0.299,116% (inactive)
CCOCCn1c(C2CCN(CCc3ccc(C(C)(C)C(=O)O)cc3)CC2)nc2ccccc21 [bilastine] (10 µM),0.144,107% (inactive)
C#CCOC(=O)C1=CCCN(C)C1 [arecaidine-propargyl-ester] (10 µM),0.0331,93.5% (inactive)
CCOC(=O)[C@@H](C)Oc1ccc(Oc2nc3ccc(Cl)cc3o2)cc1 [fenoxaprop-p-ethyl] (10 µM),-0.0825,106% (inactive)
CCCCCCCCCCCCCCSCC(=O)O [tetradecylthioacetic-acid] (10 µM),-0.0649,112% (inactive)
O=C(O)COC(=O)Cc1ccccc1Nc1c(Cl)cccc1Cl [aceclofenac] (10 µM),-0.0479,110% (inactive)
O=c1ccn([C@@H]2O[C@H](COP(=O)(O)OP(=O)(O)OP(=O)(O)O)[C@@H](O)[C@H]2O)c(=O)[nH]1 (10 µM),0.267,97% (inactive)
CC(CCc1ccccc1)NCC(O)c1ccc(O)c(C(N)=O)c1 (stereo not given) [labetalol] (10 µM),-0.119,114% (inactive)
O=C(/C=C/c1ccc2c(c1)OCO2)N1CCCCC1 [ilepcimide] (10 µM),0.197,95.5% (inactive)
"CCS(=O)(=O)N(C)[C@H]1c2cc(C#N)ccc2OC(C)(C)[C@@H]1O [chromanol-293B-(-)-[3R,4S]] (10 µM)",0.135,104% (inactive)
COc1ccc(CCN(C)CCCC(C#N)(c2cc(OC)c(OC)c(OC)c2)C(C)C)cc1OC (stereo not given) [gallopamil] (10 µM),0.176,98% (inactive)
Cc1cn(C[C@H](N)C(=O)O)c(=O)n(Cc2ccsc2C(=O)O)c1=O (10 µM),-0.0699,96.5% (inactive)
C[n+]1ccc(C(=O)NCc2ccccc2)cc1 [enisamium-iodide] (10 µM),0.172,90% (inactive)
Cc1cccc(NC(=O)c2ccc(C(F)(F)F)cc2C(=O)O)n1 (10 µM),-0.208,109% (inactive)
CO/N=C(\C(=O)N[C@@H]1C(=O)N2C(C(=O)O)=C(CSc3nc(=O)c(O)nn3C)CS[C@H]12)c1csc(N)n1 [ceftriaxone] (10 µM),-0.108,112% (inactive)
c1ccc(N2CCN(CCCOc3ccc4c(c3)OCO4)CC2)cc1 (10 µM),0.0822,101% (inactive)

Structure (SMILES),morphology score [1],SARS-CoV-2 infection rate [2]
Nc1nc2c(cnn2CCc2ccccc2)c2nc(-c3ccco3)nn12 (10 µM),-0.139,112% (inactive)
C=CC[C@@H]1/C=C(\C)C[C@H](C)C[C@H](OC)[C@H]2O[C@@](O)(C(=O)C(=O)N3CCCC[C@H]3C(=O)O[C@H](/C(C)=C/[C@@H]3CC[C@@H](O)[C@H](OC)C3)[C@H](C)[C@@H](O)CC1=O)[C@H](C)C[C@@H]2OC [tacrolimus] (10 µM),0.199,93% (inactive)
CC(C)NC(=O)c1ccc(C#Cc2ccncc2)cn1 (10 µM),0.0135,102% (inactive)
CCC(=O)OCC(=O)[C@@]1(OC(=O)CC)[C@H](C)C[C@H]2[C@H]3[C@H]([C@@H](O)C[C@@]21C)[C@@]1(C)C=CC(=O)C=C1C[C@H]3Cl [alclometasone-dipropionate] (10 µM),0.139,98% (inactive)
Cc1c(NC(=O)OC[C@@H]2COCCN2)cn2ncnc(Nc3ccc4c(cnn4Cc4cccc(F)c4)c3)c12 (0.833333 µM),-0.105,102% (inactive)
O=S(=O)(O)c1ccc2[nH]c(-c3ccccc3)nc2c1 [phenylbenzimidazole-sulfonic-acid] (10 µM),0.087,104% (inactive)
CC(O)(P(=O)(O)O)P(=O)(O)O [etidronic-acid] (10 µM),0.115,103% (inactive)
Nc1ccccc1NC(=O)c1ccc(CNc2nccc(-c3cccnc3)n2)cc1 [mocetinostat] (0.833333 µM),-0.00842,104% (inactive)
O[C@@](Cc1nc(CC2(C(F)(F)F)CC2)c[nH]1)(c1ccc(-n2cccn2)cc1)C(F)(F)F (10 µM),0.03,112% (inactive)
N#C/C(=C1/SCC(c2ccccc2Cl)S1)n1ccnc1 (stereo not given) [lanoconazole] (10 µM),0.0956,99.5% (inactive)
CC(C)C[C@@H](N)C1(c2ccc(Cl)cc2)CCC1 (10 µM),-0.0886,116% (inactive)
CCn1c(N)c(C(=O)NC)c(=O)c2ccc(C#C[C@@](C)(O)COC)nc21 (10 µM),0.464,92% (inactive)
C[C@@H](NC(=O)c1ncnc(N)c1Cl)c1ncc(C(=O)Nc2cc(C(F)(F)F)c(Cl)cn2)s1 (10 µM),-0.0506,108% (inactive)
CCc1cccc(N(C)C(=N)Nc2cccc3ccccc23)c1 [aptiganel] (10 µM),0.0916,104% (inactive)
Cc1ccc(-c2nn(C(C)(C)CNC(=O)c3ncccc3C)c3ncnc(N)c23)cc1 [WEHI-345-analog] (0.833333 µM),-0.0639,122% (inactive)
Oc1ccc(Nc2nc(-c3ccc(Cl)cc3)cs2)cc1 (10 µM),0.129,106% (inactive)
CC1(C)O[C@@H]2C[C@H]3[C@@H]4CCC5=CC(=O)C=C[C@]5(C)[C@H]4[C@@H](O)C[C@]3(C)[C@]2(C(=O)CO)O1 [desonide] (10 µM),0.0066,107% (inactive)
COc1ccc(-c2csc(NC(=O)[C@H]3CCCCN3S(=O)(=O)c3ccc(C)cc3)n2)cc1 (10 µM),0.424,61.5% (inactive)
COc1cc(N)c(Cl)cc1C(=O)NC1CCN(Cc2ccccc2)CC1 [clebopride] (10 µM),-0.0118,110% (inactive)
C#C[C@]1(O)CC[C@H]2[C@@H]3CCC4=CC(=O)CCC4=C3C=C[C@@]21CC [gestrinone] (10 µM),0.0853,103% (inactive)

Structure (SMILES),morphology score [1],SARS-CoV-2 infection rate [2]
NS(=O)(=O)c1ccc(NC(=O)Nc2ccc(F)cc2)cc1 (10 µM),0.0694,108% (inactive)
CC(=O)O[C@H]1C(=O)[C@@]2(C)[C@H]([C@H](OC(=O)c3ccccc3)[C@]3(O)C[C@H](OC(=O)[C@H](O)[C@@H](NC(=O)c4ccccc4)c4ccccc4)C(C)=C1C3(C)C)[C@]1(OC(C)=O)CO[C@@H]1C[C@@H]2O [paclitaxel] (10 µM),0.00639,108% (inactive)
CN1C(=O)N(c2cc(Cl)cc(Cl)c2)C(=O)[C@]12CN(Cc1cc(C(=O)O)cs1)C[C@H]2c1ccc(C#N)cc1 (10 µM),0.281,92.5% (inactive)
CCCCCCCCCCCCCCCCOc1nc2ccc(C)cc2c(=O)o1 [cetilistat] (10 µM),-0.00505,104% (inactive)
Cc1ccccc1-n1c(Cn2ncc3c(N)ncnc32)nc2cccc(C)c2c1=O (10 µM),0.373,45% (active)
Cc1noc2c1-c1ccccc1C(c1ccc(Cl)cc1)=N[C@H]2CC(N)=O (10 µM),-0.0562,108% (inactive)
COc1ccc2nc3[nH]nc(C)c3c(NCCOCCO)c2c1 (10 µM),-0.00598,111% (inactive)
CC(C)(C)c1cc(C=C(C#N)C#N)cc(Br)c1O (10 µM),0.14,108% (inactive)
Oc1ccc([C@H]2COc3cc(O)ccc3C2)cc1 [equol] (10 µM),-0.116,114% (inactive)
O=C1NCCN1c1ncc([N+](=O)[O-])s1 [niridazole] (10 µM),0.233,95% (inactive)
COC1CCN(C(=O)c2cc(Cc3n[nH]c(=O)c4ccccc34)ccc2F)CC1 (10 µM),0.118,103% (inactive)
Nc1nc(Cl)nc2c1ncn2[C@@H]1O[C@H](CO)[C@@H](O)[C@H]1O [2-chloroadenosine] (10 µM),-0.0246,105% (inactive)
COc1ccc(CC2NCCc3c2[nH]c2ccc(C)cc32)c(Cl)c1OC (stereo not given) (0.833333 µM),-0.0343,104% (inactive)
COC(c1ccccc1)(c1ccccc1)[C@H](Oc1nc(C)cc(C)n1)C(=O)O [ambrisentan] (10 µM),-0.0233,104% (inactive)
CO[C@@]1(NC(=O)Cc2cccs2)C(=O)N2C(C(=O)O)=C(COC(N)=O)CS[C@@H]21 [cefoxitin] (10 µM),0.228,100% (inactive)
C[n+]1cccc(C(=O)[O-])c1 [trigonelline] (0.833333 µM),0.0676,108% (inactive)
CC(=O)N[C@@H](Cc1c[nH]c2ccccc12)C(=O)OCc1cc(C(F)(F)F)cc(C(F)(F)F)c1 (10 µM),0.31,93% (inactive)
O=C(O)c1cc(=O)c2ccccc2[nH]1 [kynurenic-acid] (10 µM),0.122,97% (inactive)
C[C@H]1O[C@@H](Oc2c(-c3cc(O)c(O)c(O)c3)oc3cc(O)cc(O)c3c2=O)[C@@H](O)[C@@H](O)[C@@H]1O [myricitrin] (10 µM),0.147,103% (inactive)
OC[C@H]1NC[C@@H](O)[C@@H](O)[C@@H]1O [1-deoxymannojirimycin] (10 µM),-0.0915,102% (inactive)
